The text below walks through data of the antibiotic and cytotoxicity screens of Wong et al. (2023).

The campaign covered roughly 39,000 compounds. About 3,300 (8.5%) were called active. This excerpt belongs to a sample that is enriched for actives.

The assay deals with HepG2. The assay is described as follows: cytotoxicity call (relative viability < 0.9). The settings on record: 10 µM.
For the compound `COc1ccc(S(=O)(=O)N(C)C[C@H]2OCCCC[C@H](C)Oc3ccc(NC(=O)Nc4ccccc4)cc3C(=O)N([C@@H](C)CO)C[C@H]2C)cc1`, the cytotoxicity call was “inactive”. To `O=C(N[C@@H]1C=C[C@@H](CC(=O)N2CCOCC2)O[C@@H]1CO)c1ccccn1` belongs “inactive”; to `Cc1noc(C)c1NC(=O)Nc1ccc2c(c1)C(=O)N([C@H](C)CO)C[C@@H](C)[C@@H](CN(C)Cc1ccc3c(c1)OCO3)OCCCC[C@H](C)O2`, “inactive”; to `O=C(C[C@H]1C=C[C@@H](NC(=O)c2ccc3c(c2)OCO3)[C@@H](CO)O1)NCc1ccc(Oc2ccccc2)cc1`, “inactive”. To `COc1ccc(NC(=O)N(C)C[C@@H]2Oc3ccc(NC(=O)CCN4CCOCC4)cc3C(=O)N([C@@H](C)CO)C[C@@H]2C)cc1` belongs “inactive”; to `COC(=O)CCCCCCC(=O)N/N=C/[C@H](O)[C@@H](O)[C@H](O)CO`, “inactive”.

Take `C[C@@H]1CCCCO[C@H](CN(C)CC2CCCCC2)[C@H](C)CN([C@@H](C)CO)C(=O)c2cc(NS(=O)(=O)c3cccs3)ccc2O1`: the cytotoxicity call was “active”. To `Cn1c(=O)c2[nH]c(Br)nc2n(C)c1=O` [listing 1 of 2 here] belongs “inactive”; to `Cn1c(=O)c2[nH]c(Br)nc2n(C)c1=O` [listing 2 of 2 here], “inactive”; to `COc1ccc(C#Cc2ccc3c(c2)O[C@H](CN(C)C(=O)c2ccccn2)[C@@H](C)CN([C@@H](C)CO)S3(=O)=O)cc1`, “inactive”. In the case of `CCCN1C(C)=C(C(=O)OC)[C@@H](c2cccc([N+](=O)[O-])c2)C(C(=O)ON2CCC(c3ccccc3)(c3ccccc3)CC2)=C1C` it was “active”. In the case of `COc1ccc(CN(C)C[C@H]2OCCCC[C@H](C)Oc3ccc(NC(=O)Cc4ccccc4)cc3C(=O)N([C@H](C)CO)C[C@H]2C)cc1` it was “inactive”; in that of `CC(C)(C)S(=O)N1Cc2cc(C(=O)N[C@@H]3CCN(Cc4ccccc4)C3)nc(-c3cccc(-c4cccc(F)c4)c3)c2[C@@H]1CCO` (stereo partly drawn), “inactive”; in that of `C[C@H](CO)N1C[C@H](C)[C@@H](CN(C)S(C)(=O)=O)Oc2cc(C#Cc3ccc(F)cc3)ccc2S1(=O)=O`, “inactive”. `NNC(=S)NCc1cccs1`: the cytotoxicity call was “inactive”.

Take `C[C@@H]1CN([C@H](C)CO)C(=O)Cc2cc(NC(=O)CCCCCC(=O)Nc3ccccc3N)ccc2O[C@H]1CN(C)Cc1ccccc1`: the cytotoxicity call was “inactive”.

`CC(C)(C)c1nc(-c2cccc(NS(=O)(=O)c3c(F)cccc3F)c2F)c(-c2ccnc(N)n2)s1`: the cytotoxicity call is “inactive”.

`C[C@@H]1CN([C@@H](C)CO)S(=O)(=O)c2ccc(C#Cc3cccnc3)cc2O[C@H]1CN(C)C(=O)Nc1ccc2c(c1)OCO2`: the cytotoxicity call was “inactive”. Regarding `CCC(C)C1OC2(C=CC1C)CC1CC(CC=C(C)C(OC3CC(OC)C(OC4CC(OC)C(O)C(C)O4)C(C)O3)C(C)C=CC=C3COC4C(OC)C(C)=CC(C(=O)O1)C34O)O2` (stereo not drawn), the cytotoxicity call is “active”. In the case of `CCNC(=O)C[C@H]1CC[C@@H]2[C@H](COC[C@@H](O)CN2C(=O)Nc2c(C)noc2C)O1` it was “inactive”. To `C[C@H](CO)N1C[C@H](C)[C@H](CN(C)Cc2ccc(-c3ccccc3)cc2)Oc2ccc(NC(=O)Nc3ccc(F)cc3)cc2CC1=O` belongs “active”; to `CC(C)NC(=O)Nc1ccc2c(c1)CC(=O)N([C@@H](C)CO)C[C@H](C)[C@@H](CN(C)Cc1ccc(-c3ccccc3)cc1)O2`, “active”.

Consider `COc1ccc(S(=O)(=O)Nc2ccc3c(c2)C(=O)N([C@@H](C)CO)C[C@@H](C)[C@@H](CN(C)C(=O)Nc2cccc4ccccc24)OCCCC[C@@H](C)O3)cc1`, for which the cytotoxicity call is “inactive”. In the case of `Cc1ccc(S(=O)(=O)N(C)C[C@@H]2OCCCC[C@H](C)Oc3ccc(NC(=O)Nc4ccc(F)cc4)cc3C(=O)N([C@H](C)CO)C[C@@H]2C)cc1` it was “inactive”; in that of `COc1ccc2c3c([nH]c2c1)[C@@H](CO)N(CC1CCCCC1)C[C@]13CCN(CC1)C(=O)Nc1cccc(c1)F`, “inactive”; in that of `C[C@@H]1CN([C@@H](C)CO)C(=O)c2cccc(NC(=O)C3CCCCC3)c2O[C@H]1CN(C)Cc1ccc(-c2ccccc2)cc1`, “inactive”. Consider `Nc1ncnc2c1ncn2[C@H]1O[C@@H](CO)[C@H](O)[C@@H]1O`, for which the cytotoxicity call was “inactive”. In the case of `COc1ccc(NC(=O)O[C@H]2[C@@H]3OC(=O)[C@H](Cc4cccc(Br)c4)C/C=C/C[C@@H](Cc4cccc(Br)c4)C(=O)O[C@H]3[C@@H](OC)O[C@@H]2CO)cc1` it was “inactive”; in that of `C[C@H]1CN([C@@H](C)CO)C(=O)c2cccc(NS(=O)(=O)c3cccs3)c2O[C@H]1CN(C)S(=O)(=O)c1cn(C)cn1`, “inactive”. To `NC1CCN(Cc2ccccc2)CC1` belongs “inactive”. In the case of `C[C@@H]1CN([C@@H](C)CO)C(=O)c2cc(NS(=O)(=O)c3cn(C)cn3)ccc2O[C@H]1CN(C)S(C)(=O)=O` it was “active”; in that of `C=CCOC(=O)[C@@H]1[C@@H]2C=C[C@]3(O2)[C@H](C(=O)N(CC=C)Cc2ccccc2)N(c2cccc(Cl)c2CO)C(=O)[C@@H]13`, “inactive”; in that of `C[C@H]1CN([C@@H](C)CO)C(=O)c2cccc(NS(=O)(=O)c3cccs3)c2O[C@H]1CN(C)S(C)(=O)=O`, “inactive”.

As for `C[C@@H]1CN([C@@H](C)CO)C(=O)c2cccc(NC(=O)CCCCCC(=O)Nc3ccccc3N)c2O[C@@H]1CN(C)S(=O)(=O)c1cn(C)cn1`, the cytotoxicity call is “inactive”.

On to `O=C(Cc1ccccn1)NCC[C@H]1CC[C@@H](NC(=O)CN2CCOCC2)[C@H](CO)O1`, for which the cytotoxicity call was “inactive”. In the case of `Cc1noc(C)c1S(=O)(=O)Nc1ccc2c(c1)C(=O)N([C@H](C)CO)C[C@H](C)[C@@H](CN(C)S(=O)(=O)c1cccs1)O2` it was “inactive”; in that of `Cc1ccc(S(=O)(=O)N2C[C@H](O)COC[C@H]3O[C@@H](CC(=O)NCc4ccc(Cl)c(Cl)c4)CC[C@@H]32)cc1`, “active”. To `C[C@@H]1CCCCO[C@H](CN(C)Cc2ccc3c(c2)OCO3)[C@H](C)CN([C@@H](C)CO)C(=O)c2cc(NS(=O)(=O)c3ccccc3)ccc2O1` belongs “active”.
